Measured values as given in paper PMC4336329 (PLoS ONE, 2015).
Among all 310,000 compounds or so, about 14,000 (4.5%) showed an effect of 50% or more. The effect is printed as a negative number. The full list was thinned out, with strong results kept by preference.

Target: human ether-à-go-go-related gene (hERG) potassium channel (human, UniProt Q12809)
Test: primary screen, population patch clamp on CHO cells stably expressing hERG; higher = less effect of the substance
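Further: peak tail current of the secondary pulse compared with the same well before compound.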

Chain of human ether-à-go-go-related gene (hERG) potassium channel (Q12809 whole entry, looked up): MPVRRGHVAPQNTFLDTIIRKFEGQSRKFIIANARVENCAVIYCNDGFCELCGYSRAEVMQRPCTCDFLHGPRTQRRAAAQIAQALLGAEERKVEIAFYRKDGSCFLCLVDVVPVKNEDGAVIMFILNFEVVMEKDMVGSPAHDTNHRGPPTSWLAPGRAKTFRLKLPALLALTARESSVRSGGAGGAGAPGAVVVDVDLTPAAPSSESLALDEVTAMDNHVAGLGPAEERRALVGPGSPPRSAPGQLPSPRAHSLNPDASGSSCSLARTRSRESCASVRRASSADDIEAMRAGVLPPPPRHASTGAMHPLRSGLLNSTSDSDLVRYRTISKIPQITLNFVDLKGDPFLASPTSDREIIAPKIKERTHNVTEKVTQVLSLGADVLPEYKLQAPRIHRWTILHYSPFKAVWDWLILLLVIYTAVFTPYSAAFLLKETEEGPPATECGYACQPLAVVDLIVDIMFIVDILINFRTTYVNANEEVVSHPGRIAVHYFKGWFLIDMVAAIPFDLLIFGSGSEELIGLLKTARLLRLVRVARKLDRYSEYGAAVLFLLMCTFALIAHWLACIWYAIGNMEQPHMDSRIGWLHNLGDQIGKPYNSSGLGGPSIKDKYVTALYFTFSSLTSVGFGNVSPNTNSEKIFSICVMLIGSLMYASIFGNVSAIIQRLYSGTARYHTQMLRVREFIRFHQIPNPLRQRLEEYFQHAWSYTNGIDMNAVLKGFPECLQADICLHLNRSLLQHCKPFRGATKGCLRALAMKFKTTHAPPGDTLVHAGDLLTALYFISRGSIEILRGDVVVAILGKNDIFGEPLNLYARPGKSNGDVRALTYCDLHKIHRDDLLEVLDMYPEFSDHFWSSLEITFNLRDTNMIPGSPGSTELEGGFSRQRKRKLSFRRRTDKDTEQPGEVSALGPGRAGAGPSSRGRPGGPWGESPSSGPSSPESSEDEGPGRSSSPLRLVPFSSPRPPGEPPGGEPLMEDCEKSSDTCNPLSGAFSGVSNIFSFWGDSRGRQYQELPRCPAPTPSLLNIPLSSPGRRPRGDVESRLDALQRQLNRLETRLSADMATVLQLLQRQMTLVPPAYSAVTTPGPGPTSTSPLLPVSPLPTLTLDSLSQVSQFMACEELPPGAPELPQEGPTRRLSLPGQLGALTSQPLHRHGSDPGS

Row | SMILES | hERG current change (%, negative = inhibition) at 10uM
1 | CCc1nnc(NC(=O)CSc2ncc(-c3ccccc3)n2CC)s1 | -17.9%
2 | Cc1ccc2[nH]cc(CCNS(=O)(=O)c3ccc(F)cc3)c2c1 | -4.39%
3 | COc1cccc(NC(=O)N2CCC(C(N)=O)(N3CCCCC3)CC2)c1 | 6.17%
4 | Cc1cccc2cc(CN(CCN(C)C)C(=S)NCc3ccco3)c(=O)[nH]c12 | -38.9%
5 | Cc1cc(C)c2oc(=O)cc(CN3CCN(Cc4ccccc4)CC3)c2c1 | -33.2%
6 | Cc1onc(-c2c(F)cccc2Cl)c1C(=O)ONC(=O)c1ccccc1 | 8.85%
7 | Cc1cccc(C(=O)NCCC(=O)Nc2ccc(C#N)cc2)c1 | -0.169%
8 | CC(=O)c1ccc(Nc2c3c(c(C#N)c4nc5ccccc5n24)CCC3)cc1 | -73.2%
9 | CC(=O)Oc1ccc(-c2cccc(C(=O)N(C)c3ccc(O)cc3)c2)cc1 | -17.8%
10 | CS(=O)(=O)N1CCCC(C(=O)NCCCN2CCC(Cc3ccccc3)CC2)C1 (stereo not drawn) | -33.5%
11 | O=C(NCc1ccccc1Cl)c1ccc2ccccc2n1 | -1.85%
12 | Cc1nonc1OCCCNc1ccc([N+](=O)[O-])cc1Cl | 9.59%
13 | Cc1ccc(S(=O)(=O)N2CCN(CC(=O)N/N=C/c3ccco3)CC2)cc1 | -33%
14 | CCn1c(SCC(=O)NCc2ccc3c(c2)OCO3)nnc1-c1ccco1 | -5.03%
15 | CCCSc1nnc(NC(=O)c2ccco2)s1 | 2.42%
16 | OC(COCc1cccs1)CN1CCN(c2ccccc2Cl)CC1 (stereo not drawn) | -71%
17 | Cc1nnc2ccc(N3CCCCC3)nn12 | 6.15%
18 | CCOc1ccc(CN2CCNC(=O)C2CC(=O)NCCCC2CCCC2)cc1 (stereo not drawn) | -34.1%
19 | Cc1cc(C)cc(OCC(=O)NNC(=O)c2cc(C)[nH]n2)c1 | 13.9%

Row | SMILES | hERG current change (%, negative = inhibition) at 10uM
20 | CC(C)(C)c1nc(N)nc(=O)[nH]1 | -1.18%
21 | N=c1c(-c2nc3ccccc3[nH]2)cc(C(=O)c2cccs2)nn1-c1ccccc1 | -50.2%
22 | CCOC(=O)C(=NCCCN(C)C)NNc1cc(C(F)(F)F)ccc1Cl | -18.5%
23 | O=S1(=O)N=C(N(CCO)/N=C/c2ccc(Cl)cc2)c2ccccc21 | 4.3%
24 | CC(OCC(O)CNCC1COc2ccccc2O1)c1ccc(Cl)cc1 (stereo not drawn) | -22.7%
25 | Cc1ccc(N2CC(C(=O)Nc3ccc4c(c3)OCO4)CC2=O)cc1 (stereo not drawn) | 9.48%
26 | COc1cccc(CNC(=O)C2CCN(Cc3cnn(-c4ccccc4)c3-n3cccc3)CC2)c1 | -71.3%
27 | CC[C@@H](C)C(NC(=O)OC(C)(C)C)c1cn([C@@H](Cc2ccc(O)cc2)C(=O)N2CCN(C(=O)OC(C)(C)C)CC2)nn1 (stereo partly drawn) | -70%
28 | CCOC(=O)c1ccc2ncc(C(=O)OCC)c(NCc3ccco3)c2c1 | -24.7%
29 | CSc1ccccc1C(=O)Nc1nc2ccccc2[nH]1 | 2.78%
30 | CN1CCN(C(=O)/C(=C/c2ccccc2)c2ccccc2)CC1 | -54.8%
31 | CCCCc1ccc(NC(=O)CSc2nnc(C)c(=O)n2N)cc1 | -23.9%
32 | COc1ccc(NC(C)=O)cc1S(=O)(=O)NC(C)c1ccc(-n2ccnc2)cc1 (stereo not drawn) | -3.74%
33 | COc1ccc(NC(=S)N(CCO)Cc2cc3c(C)cc(C)cc3[nH]c2=O)cc1 | -48.8%
34 | CCN(CC)C(=O)C1CCCN(Cc2ccc3c(c2)OCO3)C1 (stereo not drawn) | 10%
35 | COc1ccc(N(C)S(=O)(=O)c2cccc(C(=O)NC3CCCCC3C)c2)cc1 (stereo not drawn) | -6.33%
36 | Cc1cccc(C)c1OCCNC(=O)OCc1ccccc1 | -6.74%
37 | C=CCn1c(CCNC(=O)c2cccs2)nnc1SCC(=O)c1ccc(Cl)cc1 | -38.5%
38 | COc1cc(C)c(NC(=S)Nc2cccc(Cl)c2C)cc1OC | 11.1%

Row | SMILES | hERG current change (%, negative = inhibition) at 10uM
39 | COc1cc(C(=O)N/N=C(\C)Cn2nc([N+](=O)[O-])cc2C)ccc1O | -21.1%
40 | Cc1cc2c(ncn2C)c(NS(=O)(=O)c2ccc(Cl)cc2)c1C | -1.18%
41 | CCOc1ccccc1Nc1ccnc2cc(Cl)ccc12 | -57.2%
42 | Cc1nn(-c2ccccc2)c(C)c1C(=O)NCc1ccccc1F | 3.78%
43 | CC(CN1CCCC1)OC(=O)C(c1ccccc1)c1ccccc1.Cl (stereo not drawn) | -42.2%
44 | CC1C(C#N)=C(N)OC2=C1C(=O)CC(C)(C)C2 (stereo not drawn) | 9.35%
45 | COc1ccc(CNCCc2c[nH]c3ccccc23)c(OC)c1C.O=C(O)C(=O)O | -60.3%
46 | Cc1ccc(C2CC(c3ccccc3)=NN2c2ccccc2)o1 (stereo not drawn) | 4.42%
47 | O=C(CN1CC=C(c2ccccc2)CC1)Nc1c(Cl)cccc1Cl | 4.21%
48 | COc1cccc(CN(C)C(=O)CCN(c2ccccc2)S(=O)(=O)c2ccc(C)cc2)c1OC | -30.4%
49 | CCCCc1cc2ccccc2c(OCCN(C)C)n1.Cl | -61.9%
50 | CN1C2CCC1CC(NC(=O)c1cc(Cl)cc3[nH]cnc13)C2 (stereo not drawn) | 4.12%
51 | O=C(Nc1ccnn1C1CCN(Cc2c(F)cccc2Cl)CC1)C1CCCC1 | -32.1%
52 | O=C(NCCN1CCOCC1)c1ccc(Cl)c(S(=O)(=O)N2CCCCC2)c1 | -58.3%
53 | CN(C)C(=S)NC(=NCc1ccc([N+](=O)[O-])cc1)c1ccccc1 | -90.7%
54 | CCOC(=O)c1c(-c2ccccc2)oc2ccc(O)c(CN3CCOCC3)c12 | -37%
55 | CCn1c(=O)c(C(=O)CN2CCCc3ccccc32)c(N)n(Cc2ccccc2)c1=O | -6.1%
56 | CCn1cc(CN2CCC(n3nccc3NC(=O)CCOc3ccccc3)CC2)c(C)n1 | 7.84%
57 | COc1ccccc1N1CCN(C(=O)CCc2nnc3ccc(N4CCC(C)CC4)nn23)CC1 | -33.5%
